# Test results reported in PubChem BioAssay (NCATS).
# Inconclusive results are not listed. Where a call stands in place of a potency, no number is given. Calls of active or inactive are those of the source. Unless noted, calls come from the whole dose curve; as a rule, active = well fitted curve in the direction sought with a large enough effect; inconclusive = small, poorly fitted or top-dose-only effect, or another doubt; inactive = no such curve, though single readings can be large; an effect the other way counts as inactive or inconclusive.
# What was measured:
# [1] = Cell Viability - LYMP2-021 (AID 974);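 note: compound exposure lasts 24 hours at 37 °C; nearly all actives have a fitted effect of over 55% in size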
# Outline: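 In qHTS format, compounds are tested against 2500 lymphoblastoid cells per well for 24 h; viable cell number is inferred from ATP-driven luciferase light, and Hill-equation fitting yields AC50 values.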
# [2] = Cell Viability - LYMP2-023 (AID 975);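 note: cellular ATP measured by luciferase luminescence as viability proxy; series mostly up to about 92 µM; nearly all actives have a fitted effect of over 55% in size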
# Outline: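 In this qHTS, ATP-based luciferase luminescence (CellTiter-Glo) is quantified in human lymphoblastoid cells after 24 hr compound treatment at 37 C; tetraoctylammonium bromide serves as positive control. Concentration-response curves are Hill-fitted to give AC50.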
# [3] = Cell Viability - LYMP2-025 (AID 976); note: series mostly up to about 92 µM
# Outline: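 Luminescent ATP readout after 24 hr treatment of a human lymphoblastoid line (LYMP2-025, 2500 cells/well, 37 C). Reagent developed 30 min at room temperature; AC50 fitted with the Hill equation.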
# [4] = Cell Viability - LYMP2-002 (AID 977);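 note: series mostly up to about 92 µM; compound exposure lasted 24 h at 37 °C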
# Outline: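 Human lymphoblastoid cells, 2500/well, complete medium; 5 h 37 C settle; compound 24 h 37 C; CellTiter-Glo, 30 min RT; luminescence. Decrease in ATP = cytotoxicity; AC50 via Hill equation.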
# [5] = Cell Viability - LYMP2-006 (AID 978); note: series mostly up to about 92 µM; nearly all actives have a fitted effect of over 60% in size
# Outline: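 Concentration-dependent loss of intracellular ATP in a human lymphoblastoid line after 24 hr treatment at 37 C was measured by CellTiter-Glo luminescence, with AC50 values obtained from standard Hill-equation modelling.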
# [6] = Cell Viability - LYMP2-007 (AID 979);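 note: cells exposed to compound for 24 h before reading; nearly all actives have a fitted effect of over 60% in size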
# Outline: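 Measured via luciferase-based ATP quantitation: lymphoblastoid cells, 24 hr compound exposure at 37 C, AC50 from Hill fits.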
# [7] = Cell Viability - LYMP2-008 (AID 980); note: nearly all actives have a fitted effect of over 60% in size
# Outline: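 Measured: ATP-dependent luminescence, proportional to viable cell number, in human lymphoblastoid cells treated 24 hr with compound in complete culture medium. Values are AC50s from Hill-equation modelling of qHTS titrations.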
# [8] = Cell Viability - LYMP2-012 (AID 982);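 note: cellular ATP by luciferase luminescence where a drop means cytotoxicity; cells exposed to compound for one day before reading; nearly all actives have a fitted effect of over 55% in size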
# [9] = Cell Viability - LYMP2-014 (AID 983); note: series mostly up to about 92 µM; nearly all actives have a fitted effect of over 50% in size
# Outline: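 Quantitative HTS in lymphoblastoid cells: 24 hr compound exposure, then CellTiter-Glo ATP luminescence. Positive control was tetraoctylammonium bromide, 6.4pM to 92 uM.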
# [10] = Cell Viability - LYMP2-018 (AID 985); note: nearly all actives have a fitted effect of over 50% in size
# Outline: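 In this qHTS viability assay, cells are treated for 24 hr and cellular ATP is quantified by luciferase-based luminescence, with tetraoctylammonium bromide as positive control.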
# [11] = Cell Viability - LYMP2-020 (AID 986); note: series mostly up to about 92 µM; nearly all actives have a fitted effect of over 55% in size
# Outline: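 Cells at 2500 per well receive a 24 hr compound exposure at 37 C. Viability is measured as ATP-dependent luciferase luminescence, with AC50 modeled from qHTS concentration-response curves.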
# [12] = Cell Viability - LYMP2-026 (AID 989); note: nearly all actives have a fitted effect of over 50% in size
# Outline: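 Acute toxicity screen in complete culture medium, with 24 hr compound exposure at 37 C. Viability read as cellular ATP via luciferase reaction, with tetraoctylammonium bromide (6.4pM to 92 uM) as positive control.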
# [13] = Cell Viability - LYMP1-002 - Assay at 24 hr (AID 993)
# Outline: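 Viability was judged from intracellular ATP using a luciferase read-out, following a 24-hour compound incubation at 37 C of lymphoblastoid cells seeded at 2500 per well. Concentration-response data were fitted to the Hill equation for AC50.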
# [14] = Cell Viability - LYMP1-002 - Assay at 40 hr (AID 994); note: nearly all actives have a fitted effect of over 60% in size
# Outline: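 Concentration-dependent ATP loss after 40 hr treatment at 37 C defined toxicity; AC50 values were obtained by fitting the standard Hill equation.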
# [15] = qHTS Assay for Identification of Small Molecule Inducers of Hypoxia Response (AID 2120; active = well fitted curve in the direction sought with a large enough effect in the signal ratio, with a control signal flat, not every such curve was filed as active; the % refers to the signal ratio)
# Outline: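 HRE-bla ME-180, 2500 cells/well, 0.5% dialyzed FBS medium; cpd titration, 17 h 37 degrees C; CCF4 2.5 h RT; Ex 405, Em 460/530 ratio -> %Activity, AC50.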
# [16] = biological target: Estrogen receptor (Homo sapiens) (UniProt P03372); assay: qHTS assay for small molecule antagonists of estrogen receptor alpha signaling (AID 588513; active = well fitted curve in the direction sought with a large enough effect in the signal ratio, with a control signal flat, not every such curve was filed as active; the % refers to the signal ratio)
# Outline: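 Cells were plated at 5000/well and incubated 4 h at 37 C. Compounds were added as 1:2 dilution series, duplicates. 17-beta-estradiol (0.5nM final) was added for 18 h before CCF4 detection.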
# [17] = biological target: Androgen receptor (Homo sapiens) (UniProt P10275); assay: qHTS assay for small molecule agonists of androgen receptor signaling (AID 588515; active = well fitted curve in the direction sought with a large enough effect in the signal ratio, with a control signal flat; the % refers to the signal ratio); settings: AR-UAS-bla HEK293, beta-lactamase ratio, agonist 16 h; stronger effect = higher value
# Outline: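 Stimulation of an AR-responsive β-lactamase reporter in GripTite HEK293 cells was measured after 16 h compound exposure at 37 °C, via CCF4 fluorescence after 2 h RT. EC50 from Hill fits, normalized to R1881 at 30 nM.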
# [18] = biological target: Bile acid receptor (Homo sapiens) (UniProt Q96RI1); assay: qHTS assay for small molecule antagonists of farnesoid X receptor signaling (AID 588526; calls by dose curve)
# Outline: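 Antagonist mode: titrated compounds tested against chenodeoxycholic acid stimulation (normalized to 50 uM CDCA and DMSO) in GeneBLAzer HEK293T cells for 16 h. Beta-lactamase read by CCF4 fluorescence; IC50 from Hill fits.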
# [19] = biological target: Bile acid receptor (Homo sapiens) (UniProt Q96RI1); assay: qHTS assay for small molecule agonists of farnesoid X receptor signaling (AID 588527; calls by dose curve; note: series mostly up to about 77 µM); settings: HEK293T FXR-UAS-bla, beta-lactamase ratio, 16 h; stronger effect = higher value
# Outline: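 FXR-UAS-bla HEK293T cells (10% dialyzed FBS) preincubated 5-7 h at 37 C, then compounds at up to 92 uM for 16 h at 37 C. CCF4 beta-lactamase read-out after 2 h RT. Normalized to chenodeoxycholic acid (100 uM) and DMSO; Hill fit gave EC50 and efficacy.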
# [20] = biological target: Peroxisome proliferator-activated receptor delta (Homo sapiens) (UniProt Q03181); assay: qHTS assay for small molecule agonists of peroxisome proliferator-activated receptor delta signaling (AID 588534; calls by dose curve)
# Outline: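 EC50 and efficacy values derive from Hill fits of a concentration series in a beta-lactamase reporter cell assay. Exposure is 18 hrs at 37 C, with CCF4 fluorescence as the readout.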
# [21] = qHTS assay for small molecule antagonists of peroxisome proliferator-activated receptor delta signaling (AID 588535; active = well fitted inhibition curve with a large enough effect in the signal ratio, with a control signal flat, not every such curve was filed as active; the % refers to the signal ratio;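 for max response: cells co-treated with a PPAR-delta agonist as stimulator during compound exposure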); settings: HEK293T PPARd-UAS-bla, beta-lactamase FRET ratio, 18 h; 460 nm channel
# Outline: (§1)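 Beta-lactamase reporter read-out (405 nm excitation, 460/530 nm emission) after CCF4 loading for 2 hrs at RT. HEK293T PPAR-delta-UAS-bla cells, 2% charcoal/dextran FBS, compounds for 18 hrs at 37 C. Hill fit gave IC50 and efficacy.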
# [22] = biological target: Peroxisome proliferator-activated receptor delta (Homo sapiens) (UniProt Q03181); assay: as above
# Outline: as §1
# [23] = biological target: Vitamin D3 receptor (Homo sapiens) (UniProt P11473); assay: qHTS assay for small molecule antagonists of vitamin D receptor signaling (AID 588541; calls by dose curve;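 note: receptor activated by calcitriol during compound treatment; series mostly up to about 77 µM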)
# Outline: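 VDR-UAS-bla HEK293T cells in 2% charcoal-stripped FBS were stimulated with 1-alpha,25-dihydroxyvitamin D3 (3 nM final) plus compound for 16 h at 37 C. The beta-lactamase CCF4 readout was normalized to 50 nM agonist and DMSO, and Hill fits gave IC50.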
# [24] = biological target: Vitamin D3 receptor (Homo sapiens) (UniProt P11473); assay: qHTS assay for small molecule agonists of vitamin D receptor signaling (AID 588543; calls by dose curve)
# Outline: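 qHTS in agonist mode: compound titrations stimulate a VDR-driven β-lactamase reporter in HEK293T cells over 16 h at 37 °C. Response normalized to 50 nM 1α,25-dihydroxyvitamin D3 = 100%, DMSO = 0%; Hill fitting gives EC50 and maximal response.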
# [25] = qHTS assay for small molecule agonists of retinoid X receptor alpha signaling (AID 588544; calls by dose curve); settings: HEK293T RXRa-UAS-bla, beta-lactamase reporter, 18 h; 530 nm emission
# [26] = biological target: Retinoic acid receptor RXR-alpha (Homo sapiens) (UniProt P19793); assay: as above
# [27] = biological target: Thyroid hormone receptor beta (Homo sapiens) (UniProt P10828); assay: qHTS assay for small molecule agonists of thyroid hormone receptor beta signaling (AID 588545; calls by dose curve)
# Outline: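 Stimulation of a TR-driven beta-lactamase reporter was quantified in GripTite HEK 293 cells. Compound series ran for 18 hrs; curves were normalized to T3 and DMSO controls and fitted to yield EC50.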
# [28] = biological target: Voltage-gated inwardly rectifying potassium channel KCNH2 (Homo sapiens) (UniProt Q12809); assay: qHTS Assay for Small Molecule Inhibitors of the Human hERG Channel Activity (AID 588834);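 note: U2OS cells transduced with hERG by BacMam; top concentration of the series differs between compounds; lower thallium flux fluorescence means stronger hERG block; nearly all actives have a fitted effect of over 50% in size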
# Outline: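 Cells were infected with hERG-BacMam virus for 4 hrs at room temperature, grown overnight, then seeded at 2000/well. After dye loading and roughly 10 min compound treatment, thallium influx was triggered and fluorescence recorded.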
# [29] = qHTS assay for small molecule agonists of the antioxidant response element (ARE) signaling pathway (AID 651741; active = well fitted activation curve with a large enough effect in the signal ratio; the % refers to the signal ratio; note: potency is the fitted concentration of half-maximal effect)
# Outline: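 HepG2 ARE-bla reporter cells, 2,000/well; 5 h settle at 37 C/5% CO2; compound pin transfer (23 nL, DMSO); 16 h at 37 C; LiveBLAzer B/G FRET substrate, 2 h RT; fluorescence intensity read.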
# [30] = qHTS assay for small molecule activators of the p53 signaling pathway (AID 651743; active = well fitted activation curve with a large enough effect in the signal ratio, not every such curve was filed as active; the % refers to the signal ratio; note: series mostly up to about 92 µM); settings: HCT-116 p53RE-bla, beta-lactamase FRET ratio, 16 h; activation: stronger effect = higher value
# Outline: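 Reporter: beta-lactamase driven by p53 response elements, stably integrated in HCT-116 cells. Cells seeded at 4,000/well, 5 h preincubation, compound (DMSO) 16 h at 37 C; B/G FRET substrate 2 h RT; fluorescence intensity read.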
# [31] = qHTS assay for small molecule activators of the nuclear factor-kappa B (NF-kB) signaling pathway (AID 651749; active = well fitted activation curve with a large enough effect in the signal ratio; the % refers to the signal ratio; note: series mostly up to about 77 µM); settings: NF-kB-bla ME-180 cells, beta-lactamase FRET ratio, 16 h; stronger effect = higher value
# Outline: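 NF-kB-bla ME-180 cells, 2,000/well; 23 nL compound or DMSO pinned; 16 hr, 37C/5% CO2; beta-lactamase FRET read-out.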
# [32] = qHTS assay for small molecule disruptors of the mitochondrial membrane potential - 5 hr assay (AID 651755; calls by dose curve; note: potency is the fitted concentration of half-maximal effect; nearly all actives have a fitted effect of over 40% in size)
# Outline: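 Read-out: ratiometric Mito-MPS fluorescence, green monomer (ex 490/em 535) vs red mitochondrial aggregate (ex 540/em 590). HepG2 cells treated 5 hr at 37C before 30 min dye loading.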
# [33] = qHTS assay for environmental chemicals that activate the Aryl hydrocarbon Receptor (AhR) signaling pathway (AID 651777); settings: 1A2-DRE human hepatoma cells, luciferase, 24 h; activation: stronger effect = higher value; note: nearly all actives have a fitted effect of over 15% in size
# Outline: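 Human hepatoma 1A2-DRE cells stably carrying a DRE/CYP1A2 promoter–luciferase reporter, 1,200 cells/well, exposed to compound 24 hr at 37 C. Luciferase read by One-Glo luminescence after 30 min at room temperature; increased signal marks AhR activation.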
# [34] = biological target: Peroxisome proliferator-activated receptor alpha (Homo sapiens) (UniProt Q07869); assay: qHTS assay for small molecule agonists of the peroxisome proliferator-activated receptor alpha (PPARalpha) signaling pathway (AID 651778); settings: PathHunter PPARalpha complementation, chemiluminescence, 6 h; stronger effect = higher value
# Outline: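 Enzyme-fragment complementation assay in which ligand-bound PPARalpha translocates and forms an active enzyme that generates chemiluminescence. Cells were plated overnight, exposed to compound for 6 hr at 37 C, and then given detection reagent for 60 min at room temperature.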
# [35] = biological target: Nuclear receptor ROR-gamma (Homo sapiens) (UniProt P51449); assay: qHTS assay for small molecule antagonists of the retinoid-related orphan receptor gamma (ROR-gamma) signaling pathway (AID 651802)
# Outline: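 Doxycycline-induced reporter activity in engineered CHO cells (TET-inducible ROR, RORE-LUC) was measured by luminescence after 16hr compound exposure at 37C.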
# [36] = qHTS assay for small molecule antagonists of the retinoid-related orphan receptor gamma (ROR-gamma) signaling pathway - cell viability counter screen (AID 720652; active = well fitted curve in the direction sought with a large enough effect in the repeat runs; an effect the other way counts as inactive or inconclusive;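 note: CHO reporter cells with doxycycline-induced ROR-gamma expression; series mostly up to about 92 µM; compound exposure lasted 16 hr before ATP read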)
# Outline: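 ATP-based viability readout in the ROR-gamma reporter CHO cells after 16 hr compound exposure under doxycycline induction.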
# [37] = qHTS assay for cell viability of HEK293 cells (AID 743288); settings: ATP luminescence (CellTiter-Glo), 18 h, stronger effect = lower value; note: nearly all actives have a fitted effect of over 50% in size
# Outline: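 Quantitative high-throughput screen: compounds were pinned onto parental HEK293 cells (2,000 per well) after a minimum 5 h settling at 37 C, incubated 18 h at 37 C, and intracellular ATP measured by luciferase luminescence.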
# [38] = qHTS assay for cell viability of the p53RE-bla HCT-116 cell line (AID 743292); note: nearly all actives have a fitted effect of over 55% in size
# Outline: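 CellSensor p53RE-bla HCT-116 cells (4,000/well) pre-incubated 5 h at 37 C, then exposed to compounds in DMSO for 16 h at 37 C. Viability read as ATP content by CellTiter-Glo luminescence after 30 min at room temperature.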
# [39] = biological target: Nuclear receptor subfamily 1 group I member 2 (Rattus norvegicus) (UniProt Q9R1A7); assay: qHTS assay for small molecule activators of the rat pregnane X receptor (rPXR) signaling pathway (AID 651751; call rule not given here); settings: rPXR reporter cells, luciferase (One-Glo), 24 h
# [40] = qHTS assay for small molecule activators of the human pregnane X receptor (PXR) signaling pathway (AID 720659; call rule not given here)
# Sequence of Vitamin D3 receptor (Homo sapiens) (P11473 whole entry, looked up): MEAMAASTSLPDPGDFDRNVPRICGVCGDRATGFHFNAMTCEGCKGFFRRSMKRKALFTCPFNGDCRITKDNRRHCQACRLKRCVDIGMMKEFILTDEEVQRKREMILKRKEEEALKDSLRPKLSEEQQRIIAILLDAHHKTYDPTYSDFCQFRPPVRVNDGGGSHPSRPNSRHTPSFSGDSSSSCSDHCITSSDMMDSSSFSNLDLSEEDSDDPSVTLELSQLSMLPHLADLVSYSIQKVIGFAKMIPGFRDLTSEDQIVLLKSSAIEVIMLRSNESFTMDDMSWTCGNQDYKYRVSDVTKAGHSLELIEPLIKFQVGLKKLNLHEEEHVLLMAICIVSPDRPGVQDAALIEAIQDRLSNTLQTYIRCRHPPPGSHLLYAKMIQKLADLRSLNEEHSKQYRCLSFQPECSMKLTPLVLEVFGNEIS
# Sequence of Bile acid receptor (Homo sapiens) (Q96RI1 whole entry, looked up): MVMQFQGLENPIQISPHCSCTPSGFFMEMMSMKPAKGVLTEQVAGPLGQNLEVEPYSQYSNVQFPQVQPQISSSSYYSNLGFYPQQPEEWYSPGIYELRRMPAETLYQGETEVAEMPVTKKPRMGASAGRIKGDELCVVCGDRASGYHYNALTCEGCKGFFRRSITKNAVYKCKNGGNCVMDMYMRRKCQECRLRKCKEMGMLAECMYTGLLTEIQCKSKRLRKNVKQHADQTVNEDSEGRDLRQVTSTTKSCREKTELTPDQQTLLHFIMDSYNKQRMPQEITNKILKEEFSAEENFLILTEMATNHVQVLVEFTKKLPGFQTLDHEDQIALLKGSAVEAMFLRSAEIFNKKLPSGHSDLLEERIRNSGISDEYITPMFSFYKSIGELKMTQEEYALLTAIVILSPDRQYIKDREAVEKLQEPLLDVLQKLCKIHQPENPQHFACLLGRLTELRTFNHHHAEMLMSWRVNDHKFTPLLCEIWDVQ
# Sequence of Peroxisome proliferator-activated receptor delta (Homo sapiens) (Q03181 whole entry, looked up): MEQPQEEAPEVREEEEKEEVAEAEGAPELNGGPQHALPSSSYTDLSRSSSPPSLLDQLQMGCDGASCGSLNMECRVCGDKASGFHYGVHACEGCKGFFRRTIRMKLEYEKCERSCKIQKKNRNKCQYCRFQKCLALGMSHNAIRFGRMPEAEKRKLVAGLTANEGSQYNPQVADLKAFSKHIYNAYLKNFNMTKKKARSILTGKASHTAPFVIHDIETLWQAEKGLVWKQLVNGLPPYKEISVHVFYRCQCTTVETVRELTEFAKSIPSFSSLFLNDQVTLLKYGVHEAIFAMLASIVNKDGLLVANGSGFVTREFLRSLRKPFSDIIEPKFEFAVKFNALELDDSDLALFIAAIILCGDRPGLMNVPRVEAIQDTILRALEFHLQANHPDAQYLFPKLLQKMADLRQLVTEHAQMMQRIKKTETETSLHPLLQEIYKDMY
# Sequence of Androgen receptor (Homo sapiens) (P10275 whole entry, looked up): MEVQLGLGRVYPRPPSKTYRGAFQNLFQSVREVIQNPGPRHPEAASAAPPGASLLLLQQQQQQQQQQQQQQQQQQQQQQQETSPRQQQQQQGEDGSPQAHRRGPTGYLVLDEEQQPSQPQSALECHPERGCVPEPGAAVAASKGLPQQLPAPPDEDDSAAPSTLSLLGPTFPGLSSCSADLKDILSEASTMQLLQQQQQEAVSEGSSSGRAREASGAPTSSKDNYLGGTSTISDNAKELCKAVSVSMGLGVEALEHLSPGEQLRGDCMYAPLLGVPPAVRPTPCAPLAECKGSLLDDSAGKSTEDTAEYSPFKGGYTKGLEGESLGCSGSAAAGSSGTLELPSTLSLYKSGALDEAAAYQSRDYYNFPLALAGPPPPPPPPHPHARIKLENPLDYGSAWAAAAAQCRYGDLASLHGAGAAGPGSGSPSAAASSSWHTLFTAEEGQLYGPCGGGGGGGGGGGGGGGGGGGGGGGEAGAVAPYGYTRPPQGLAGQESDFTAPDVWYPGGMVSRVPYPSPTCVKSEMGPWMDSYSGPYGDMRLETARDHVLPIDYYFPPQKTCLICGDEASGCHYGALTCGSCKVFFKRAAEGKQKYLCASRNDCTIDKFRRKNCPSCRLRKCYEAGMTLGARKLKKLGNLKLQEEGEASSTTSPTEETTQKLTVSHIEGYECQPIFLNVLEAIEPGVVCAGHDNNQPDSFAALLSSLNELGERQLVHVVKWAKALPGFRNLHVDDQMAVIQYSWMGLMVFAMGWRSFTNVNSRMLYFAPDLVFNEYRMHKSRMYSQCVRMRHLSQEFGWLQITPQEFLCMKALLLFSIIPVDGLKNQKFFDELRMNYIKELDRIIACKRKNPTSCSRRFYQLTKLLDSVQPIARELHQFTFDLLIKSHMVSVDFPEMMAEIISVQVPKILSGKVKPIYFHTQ
# Sequence of Nuclear receptor ROR-gamma (Homo sapiens) (P51449 whole entry, looked up): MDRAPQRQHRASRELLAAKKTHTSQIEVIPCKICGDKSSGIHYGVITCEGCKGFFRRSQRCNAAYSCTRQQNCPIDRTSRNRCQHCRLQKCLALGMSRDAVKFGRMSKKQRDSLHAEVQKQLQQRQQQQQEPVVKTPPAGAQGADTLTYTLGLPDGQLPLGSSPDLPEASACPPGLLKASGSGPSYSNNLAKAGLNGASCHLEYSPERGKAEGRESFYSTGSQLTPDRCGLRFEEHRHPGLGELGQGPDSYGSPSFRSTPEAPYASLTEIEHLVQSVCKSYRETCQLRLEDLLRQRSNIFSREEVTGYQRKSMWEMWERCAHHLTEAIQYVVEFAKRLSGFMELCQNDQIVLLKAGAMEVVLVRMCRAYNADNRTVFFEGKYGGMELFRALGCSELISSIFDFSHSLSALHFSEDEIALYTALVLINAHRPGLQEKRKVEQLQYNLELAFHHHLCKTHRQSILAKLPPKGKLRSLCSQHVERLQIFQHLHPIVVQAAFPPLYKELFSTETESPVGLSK
# Sequence of Retinoic acid receptor RXR-alpha (Homo sapiens) (P19793 whole entry, looked up): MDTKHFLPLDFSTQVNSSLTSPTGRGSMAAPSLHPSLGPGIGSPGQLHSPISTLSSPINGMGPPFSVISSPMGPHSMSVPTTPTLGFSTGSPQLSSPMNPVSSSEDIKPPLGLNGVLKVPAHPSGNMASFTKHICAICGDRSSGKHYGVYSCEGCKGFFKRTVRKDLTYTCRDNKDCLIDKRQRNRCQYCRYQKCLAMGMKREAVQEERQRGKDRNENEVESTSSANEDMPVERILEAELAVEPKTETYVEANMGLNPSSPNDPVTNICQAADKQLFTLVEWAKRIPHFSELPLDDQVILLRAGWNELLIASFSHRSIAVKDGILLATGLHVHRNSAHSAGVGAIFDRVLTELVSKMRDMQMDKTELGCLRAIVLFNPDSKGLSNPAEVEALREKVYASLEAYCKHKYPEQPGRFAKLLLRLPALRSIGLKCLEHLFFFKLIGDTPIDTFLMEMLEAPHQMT
# Sequence of Nuclear receptor subfamily 1 group I member 2 (Rattus norvegicus) (Q9R1A7 whole entry, looked up): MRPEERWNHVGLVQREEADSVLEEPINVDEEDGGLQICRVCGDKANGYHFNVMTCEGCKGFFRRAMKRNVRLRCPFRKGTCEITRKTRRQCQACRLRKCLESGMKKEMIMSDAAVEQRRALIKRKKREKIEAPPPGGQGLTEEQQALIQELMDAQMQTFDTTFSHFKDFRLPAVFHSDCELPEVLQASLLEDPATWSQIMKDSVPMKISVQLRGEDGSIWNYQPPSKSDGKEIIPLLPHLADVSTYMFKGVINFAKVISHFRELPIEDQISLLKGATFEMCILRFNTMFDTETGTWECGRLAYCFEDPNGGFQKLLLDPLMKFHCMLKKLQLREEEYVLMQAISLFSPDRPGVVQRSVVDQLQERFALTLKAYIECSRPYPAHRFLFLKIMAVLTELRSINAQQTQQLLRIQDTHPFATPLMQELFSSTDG
# Sequence of Peroxisome proliferator-activated receptor alpha (Homo sapiens) (Q07869 whole entry, looked up, the tested form may be a part): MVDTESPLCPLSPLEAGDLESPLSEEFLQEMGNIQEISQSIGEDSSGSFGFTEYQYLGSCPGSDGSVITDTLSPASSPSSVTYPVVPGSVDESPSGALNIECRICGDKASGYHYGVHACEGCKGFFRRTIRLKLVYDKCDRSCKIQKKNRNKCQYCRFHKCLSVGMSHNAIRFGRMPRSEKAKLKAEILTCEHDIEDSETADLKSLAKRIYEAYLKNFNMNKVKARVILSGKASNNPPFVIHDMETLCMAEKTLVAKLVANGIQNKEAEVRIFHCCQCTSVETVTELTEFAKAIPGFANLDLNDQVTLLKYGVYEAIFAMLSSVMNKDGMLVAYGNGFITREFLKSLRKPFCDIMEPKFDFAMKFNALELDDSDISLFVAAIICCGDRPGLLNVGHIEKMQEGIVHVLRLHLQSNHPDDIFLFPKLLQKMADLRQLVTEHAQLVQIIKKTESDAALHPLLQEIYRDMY
# Sequence of Estrogen receptor (Homo sapiens) (P03372 whole entry, looked up): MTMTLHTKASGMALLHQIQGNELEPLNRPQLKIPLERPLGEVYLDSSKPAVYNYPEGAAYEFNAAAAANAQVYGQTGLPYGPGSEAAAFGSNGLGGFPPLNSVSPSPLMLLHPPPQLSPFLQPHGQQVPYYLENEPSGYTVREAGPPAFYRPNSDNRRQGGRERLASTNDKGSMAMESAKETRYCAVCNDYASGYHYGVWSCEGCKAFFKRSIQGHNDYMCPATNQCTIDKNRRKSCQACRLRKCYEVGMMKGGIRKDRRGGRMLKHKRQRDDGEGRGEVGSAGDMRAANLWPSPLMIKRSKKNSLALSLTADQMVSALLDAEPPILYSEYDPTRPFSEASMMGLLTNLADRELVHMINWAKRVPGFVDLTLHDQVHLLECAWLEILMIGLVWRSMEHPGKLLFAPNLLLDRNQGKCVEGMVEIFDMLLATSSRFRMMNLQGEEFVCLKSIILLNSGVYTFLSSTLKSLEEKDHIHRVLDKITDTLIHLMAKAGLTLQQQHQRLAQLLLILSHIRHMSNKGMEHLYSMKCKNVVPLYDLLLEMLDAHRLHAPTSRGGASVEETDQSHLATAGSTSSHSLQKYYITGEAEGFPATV
compound,measurement,setting,value
Nc1c(Br)cc([N+](=O)[O-])cc1[N+](=O)[O-],Potency,[1],inactive
same,Potency,[2],inactive
same,Potency,[3],inactive
same,Potency,[4],inactive
same,Potency,[5],inactive
same,Potency,[6],inactive
same,Potency,[7],inactive
same,Potency,[8],inactive
same,Potency,[9],inactive
same,Potency,[10],inactive
same,Potency,[11],inactive
same,Potency,[12],inactive
same,Potency,[13],inactive
same,Potency,[14],inactive
same,Potency,[15],inactive
same,Potency,[16],inactive
same,activation,[17],-3.78% (inactive)
same,outcome,[18],inactive
same,activation,[19],0.276% (inactive)
same,outcome,[20],inactive
same,max response,[21],33.6%
same,outcome,[22],inactive
same,outcome,[23],inactive
same,outcome,[24],inactive
same,max response,[25],-9.23%
same,outcome,[26],inactive
same,Potency,[27],inactive
same,Potency,[28],inactive
same,Potency,[29],37.6 µM (active)
same,activation,[30],-4.7% (inactive)
same,activation,[31],-0.945% (inactive)
same,Potency,[32],26.6 µM (active)
same,activation,[33],3.36% (inactive)
same,max response,[34],-5.44% (inactive)
same,Potency,[35],inactive
same,Potency,[36],inactive
same,max response,[37],-10.1% (inactive)
same,Potency,[38],inactive
same,max response,[39],14.9% (inactive)
same,outcome,[40],inactive
